Results with a measured potency or affinity are listed apart. Active and inactive are the calls of the source.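 The calls were made as follows: active = every repeat run showing a signal drop whose fitted half-maximal concentration is at most twice the top tested concentration; inconclusive = repeat runs disagree, or flat partial drop, or poor fit; inactive = the rest.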
Assay: HEK293T cytotoxicity, dose response, cytotoxicity control for miR-122 modulator project, cell-based, activator set, cherry-pick (AID 720690);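 also: 0% = neutral control wells and -100% = MG132 cytotoxic control wells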
Conditions: HEK293T viability, CellTiter-Glo luminescence, 48 h; series mostly up to 26 µM; activity change, negative = cytotoxicity: at the top concentration

SMILES | activity change, negative = cytotoxicity
COc1cccc(CNC(=O)C[C@H]2CC[C@@H]3[C@H](COc4ccc(NC(C)=O)cc4C(=O)N3C)O2)c1 | -12.8% (inactive)
C[C@@H]1CN([C@H](C)CO)S(=O)(=O)c2ccc(-c3ccccc3)cc2O[C@@H]1CN(C)C(=O)c1ccc2c(c1)OCO2 | -20.1% (inactive)
CC(C)C(=O)Nc1ccc2c(c1)C(=O)N(C)[C@H]1CC[C@H](CC(=O)NCCc3ccccc3)O[C@H]1CO2 | -2.16% (inactive)
Cc1nn(C)cc1NC(=O)C[C@@H]1CC[C@@H]2[C@@H](COc3ccc(NC(=O)Nc4cccc(Cl)c4)cc3C(=O)N2C)O1 | -5.53% (inactive)
CN(C(=O)C12CC3CC(CC(C3)C1)C2)C1CCS(=O)(=O)C1 (centres undefined) | -3.56% (inactive)
Cc1cc(C(=O)Nc2cccc(O)c2)co1 | 2.9% (inactive)
CCCNC(=O)N1[C@H](CNC(=O)c2ccc(F)cc2)[C@H](c2ccccc2)[C@@H]1CO | -5.2% [at 23.5 µM] (inactive)
COc1cccc(CNC(=O)C[C@@H]2CC[C@@H]3[C@H](COc4ccc(NC(C)=O)cc4C(=O)N3C)O2)c1 | 0.833% (inactive)
C/C=C/c1ccc([C@H]2[C@@H](CO)N(Cc3ccccn3)[C@H]2CNC(C)=O)cc1 | -9.49% [at 23.5 µM] (inactive)
COc1ccc(S(=O)(=O)N(C)C[C@@H]2Oc3cc(-c4cccc(F)c4)ccc3S(=O)(=O)N([C@@H](C)CO)C[C@H]2C)cc1 | -27.6% (inactive)
CN1C(=O)c2cc(NC(=O)c3cccc(F)c3)ccc2OC[C@@H]2O[C@H](CC(=O)Nc3ccccc3)CC[C@H]21 | -6% (inactive)
CCOc1ccc(NC(=S)N(CCCN2CCCC2)Cc2cccn2Cc2ccc(Cl)cc2)cc1 | -12.4% (inactive)
C[C@@H]1CN([C@H](C)CO)S(=O)(=O)c2ccc(C3=CCCCC3)cc2O[C@@H]1CN(C)C(=O)Nc1ccc2c(c1)OCO2 | -32.2% (inactive)
CCn1nnnc1SCC(=O)Nc1nnc(C(C)C)s1 | 10.6% (inactive)
CN1C(=O)c2cc(NC(=O)Nc3ccccc3Cl)ccc2OC[C@H]2O[C@H](CC(=O)O)CC[C@H]21 | 8.14% (inactive)
CC(=O)Nc1ccc(S(=O)(=O)Nc2ccc(S(=O)(=O)Nc3nc(C)cc(C)n3)cc2)cc1 | -10.1% [at 12 µM] (inactive)
Cc1cc(C)n(C(=O)Cn2nc(C)c(Br)c2C)n1 | 13.1% (inactive)
CC(C)C(=O)Nc1ccc2c(c1)C(=O)N(C)[C@H]1CC[C@@H](CC(=O)NCCCN(C)C)O[C@H]1CO2 | 5.88% (inactive)
COc1ccc(-c2ccc(C#N)c(OC(=O)c3c(Cl)cccc3Cl)n2)cc1 | -0.324% (inactive)
COc1ccc(OC)c(Nc2cc(C)nc3ccc(C)cc23)c1 | -11.7% (inactive)
COCC(=O)N(C[C@@H]1N[C@H](CO)[C@H]1c1ccc(C2=CCCC2)cc1)C(C)C | -16.6% (inactive)
CN1C(=O)c2cc(NC(=O)c3cccc(F)c3)ccc2OC[C@H]2O[C@H](CC(=O)N3CCc4ccccc4C3)CC[C@H]21 | -16.1% (inactive)
COC(=O)C[C@H]1CC[C@H]2[C@H](COc3ccc(NC(=O)c4cccc(F)c4)cc3C(=O)N2C)O1 | -6.8% (inactive)
Cn1c(NC(=O)c2ccco2)c(-c2ccccc2Cl)c(=O)c2ccccc21 | -9.64% (inactive)

Source: PubChem BioAssay AID720690 (Broad Institute, 2013)
